Source: PubChem BioAssay (NCATS)
Results filed as inconclusive are left out. The source made the active and inactive calls. Unless noted, the call rests on the fitted dose curve; in most records, active means well fitted curve in the direction sought with a large enough effect; inconclusive means small, poorly fitted or top-dose-only effect, or another doubt; inactive means no such curve, though single readings can be large; an effect the other way counts as inactive or inconclusive. Numbered stars: 1 amine (or outer) side, 2 acyl side, 3 side chain; on linkers, the order of the positions; unused ones are H or OH. Bridge positions count the residues as written; N and C are the ends. Square brackets hold non-standard residues; d marks the D form. Peptide text beside a SMILES is read from it. I, II: the chains in the order shown. Actinocin(9to1) = Cc1c2oc3c(C)ccc(C(=O)[*:1])c3nc-2c(C(=O)[*:2])c(N)c1=O; aThr = C[C@H](O)[C@H](N)C(=O)O; NMeV = CN[C@H](C(=O)O)C(C)C; Sar = CNCC(=O)O

What was measured:
[1] = molecular target: Glucocorticoid receptor (Homo sapiens) (UniProt P04150); experiment: GR-GFP Redistribution (AID 450;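 active means compounds whose dose series gives a full or clear partial fitted curve of increased nuclear translocation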; further: potency means the concentration at half of the fitted maximal effect); conditions: U2OS GR-GFP nuclear translocation, laser cytometry, 2 h
Sequence of Glucocorticoid receptor (Homo sapiens) (P04150 whole entry, looked up, the tested form may be a part): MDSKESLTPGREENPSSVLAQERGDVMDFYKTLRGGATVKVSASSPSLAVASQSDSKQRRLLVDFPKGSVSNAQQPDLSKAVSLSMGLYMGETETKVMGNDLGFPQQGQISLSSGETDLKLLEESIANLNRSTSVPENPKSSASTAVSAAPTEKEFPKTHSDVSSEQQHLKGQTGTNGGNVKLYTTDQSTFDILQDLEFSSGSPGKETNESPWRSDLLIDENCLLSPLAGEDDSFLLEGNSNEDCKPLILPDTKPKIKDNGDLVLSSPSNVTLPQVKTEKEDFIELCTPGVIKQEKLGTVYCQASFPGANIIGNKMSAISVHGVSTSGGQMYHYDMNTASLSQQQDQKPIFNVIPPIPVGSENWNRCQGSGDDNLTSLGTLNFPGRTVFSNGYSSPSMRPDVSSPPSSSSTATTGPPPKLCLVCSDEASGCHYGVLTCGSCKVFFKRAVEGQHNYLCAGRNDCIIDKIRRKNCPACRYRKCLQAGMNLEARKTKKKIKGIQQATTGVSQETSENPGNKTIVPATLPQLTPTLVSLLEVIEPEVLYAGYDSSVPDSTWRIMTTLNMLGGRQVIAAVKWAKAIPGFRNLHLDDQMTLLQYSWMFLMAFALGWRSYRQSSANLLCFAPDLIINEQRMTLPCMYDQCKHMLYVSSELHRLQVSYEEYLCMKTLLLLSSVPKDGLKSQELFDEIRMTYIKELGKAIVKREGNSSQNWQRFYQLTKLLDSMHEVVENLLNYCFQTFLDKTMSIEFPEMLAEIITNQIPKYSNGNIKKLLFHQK

[2] = molecular target: Glucocorticoid receptor (Homo sapiens) (UniProt P04150); experiment: GR-EFC Redistribution (AID 451; calls by dose curve; further: potency means the concentration at half of the fitted maximal effect); conditions: CHO-K1 GR-EFC translocation, beta-gal luminescence, 2 h
Method in brief: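 Translocation of GR-ED fusion to nuclear EA restores b-gal, read by luminescence after 1 h room-temperature detection. Engineered CHO-K1 biosensor cells, 1,000/well, exposed 2 h at 37 C to titrations up to 46 uM final.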

[3] = molecular target: Mitogen-activated protein kinase 10 (Mus musculus) (UniProt Q61831); experiment: JNK3 AlphaScreen Assay (AID 530; active means well fitted curve in either direction with a large enough effect, not every such curve was filed as active;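 further: kinase came from lysate of stimulated human HepG2 cells; signal reports phosphorylation of biotinylated GST-cJun 1-79 at Ser73 with 10 µM ATP; on the % scale 0 is the no-effect control and ±100 the full control effect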)
Method in brief: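 Compound titrations were preincubated 15 minutes at room temperature with substrate, antibody and pre-activated JNK3-containing HepG2 lysate. Reactions were started with 10 uM ATP and stopped with EDTA-containing bead buffer for AlphaScreen detection.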

[4] = molecular target: Cytochrome P450 3A4 (Homo sapiens) (UniProt P08684); experiment: qHTS Assay for Activators of Cytochrome P450 3A4 (AID 885); further: nearly all actives have a fitted effect of over 65% in size
Sequence of Cytochrome P450 3A4 (Homo sapiens) (P08684 whole entry, looked up): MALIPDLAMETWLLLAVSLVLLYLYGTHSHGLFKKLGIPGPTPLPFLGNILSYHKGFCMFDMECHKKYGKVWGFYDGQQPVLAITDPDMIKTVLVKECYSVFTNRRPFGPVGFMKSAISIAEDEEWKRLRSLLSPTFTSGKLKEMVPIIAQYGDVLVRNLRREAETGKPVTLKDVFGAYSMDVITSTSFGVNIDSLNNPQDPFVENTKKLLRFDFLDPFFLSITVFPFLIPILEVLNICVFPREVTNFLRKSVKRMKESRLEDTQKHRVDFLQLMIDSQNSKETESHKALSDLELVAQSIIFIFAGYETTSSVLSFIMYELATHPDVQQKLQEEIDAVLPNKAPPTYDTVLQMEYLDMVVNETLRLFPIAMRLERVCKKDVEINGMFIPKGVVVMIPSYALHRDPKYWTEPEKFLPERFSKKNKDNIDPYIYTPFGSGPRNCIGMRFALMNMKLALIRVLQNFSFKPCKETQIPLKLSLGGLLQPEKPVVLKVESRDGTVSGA
Method in brief: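 Signal was normalized against complete inhibition by 57 uM ketoconazole. The reaction used 20nM CYP3A4 with 25uM Luciferin-PPXE, 10-min compound preincubation and a 60-min NADPH-supported step at RT.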

[5] = molecular target: DNA dC->dU-editing enzyme APOBEC-3G (Homo sapiens) (UniProt Q9HC16); experiment: qHTS for inhibitors of Vif-A3G interactions: Validation (AID 588379); further: 0% is about no effect
Sequence of DNA dC->dU-editing enzyme APOBEC-3G (Homo sapiens) (Q9HC16 whole entry, looked up): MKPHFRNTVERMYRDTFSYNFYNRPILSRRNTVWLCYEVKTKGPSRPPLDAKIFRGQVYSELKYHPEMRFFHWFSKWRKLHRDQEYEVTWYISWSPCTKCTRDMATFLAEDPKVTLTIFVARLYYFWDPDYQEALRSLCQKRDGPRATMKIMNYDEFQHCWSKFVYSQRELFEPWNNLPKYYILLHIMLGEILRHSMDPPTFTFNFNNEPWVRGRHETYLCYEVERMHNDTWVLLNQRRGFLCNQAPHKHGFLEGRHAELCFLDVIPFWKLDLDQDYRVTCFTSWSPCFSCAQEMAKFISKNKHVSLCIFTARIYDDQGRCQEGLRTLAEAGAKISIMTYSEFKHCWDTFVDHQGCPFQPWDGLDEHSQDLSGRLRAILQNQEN
Method in brief: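 HeLa cells stably expressing Vif and A3G-eYFP, 700 cells/well, incubated overnight at 37 deg C, then exposed to compound overnight at 37 deg C. Inhibition of Vif-mediated degradation read as increased yellow fluorescence (Ex 488/Em 500-530) by laser-scanning cytometry.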

[6] = molecular target: Furin (Homo sapiens) (UniProt P09958); experiment: Furin counterscreen qHTS for Zika virus inhibitors (AID 1347149); further: nearly all actives have a fitted effect of over 70% in size; further: potency means the concentration at half of the fitted maximal effect;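 on activity change, negative = inhibition: purified recombinant full-length human furin enzyme at 5 nM; fluorescence gain from furin cutting a BOC-RVRR-AMC peptide substrate over 15 min; top concentration of the series differs between compounds; plate controls were no-inhibitor control for no effect and no-enzyme control for full effect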
Sequence of Furin (Homo sapiens) (P09958 whole entry, looked up): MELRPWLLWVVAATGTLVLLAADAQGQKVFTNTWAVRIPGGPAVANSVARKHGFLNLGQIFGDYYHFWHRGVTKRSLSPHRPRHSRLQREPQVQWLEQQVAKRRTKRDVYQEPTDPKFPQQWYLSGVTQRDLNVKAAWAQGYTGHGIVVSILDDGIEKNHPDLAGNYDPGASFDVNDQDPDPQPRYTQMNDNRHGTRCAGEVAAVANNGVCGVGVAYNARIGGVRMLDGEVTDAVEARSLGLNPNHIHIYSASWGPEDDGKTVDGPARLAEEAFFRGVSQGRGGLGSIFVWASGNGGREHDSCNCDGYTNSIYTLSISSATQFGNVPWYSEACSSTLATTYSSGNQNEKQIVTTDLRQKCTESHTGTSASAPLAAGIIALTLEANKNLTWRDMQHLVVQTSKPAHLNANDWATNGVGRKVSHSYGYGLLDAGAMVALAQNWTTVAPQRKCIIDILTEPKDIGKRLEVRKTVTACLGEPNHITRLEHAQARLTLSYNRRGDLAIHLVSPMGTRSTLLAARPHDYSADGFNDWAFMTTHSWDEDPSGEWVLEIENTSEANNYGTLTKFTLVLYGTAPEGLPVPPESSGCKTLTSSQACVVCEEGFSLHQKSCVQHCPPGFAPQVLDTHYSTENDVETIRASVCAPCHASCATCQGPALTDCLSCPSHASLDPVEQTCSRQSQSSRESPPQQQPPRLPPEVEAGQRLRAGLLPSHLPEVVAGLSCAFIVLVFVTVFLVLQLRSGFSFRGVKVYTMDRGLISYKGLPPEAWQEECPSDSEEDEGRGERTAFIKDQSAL
Method in brief: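 Fluorogenic cleavage of BOC-RVRR-AMC (2 microM final, Km ~15 µM) was monitored (ex 340, em 450 nm) at 37C after 15 min RT preincubation of 5 nM furin with compounds in HEPES pH 7.0 buffer with CaCl2 and Triton X-100. Percent inhibition was fitted to a 4-parameter Hill curve.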

[7] = test system: Zika virus NS2B-NS3 protease (unlinked); experiment: Optimization of GU AMC qHTS for Zika virus inhibitors: Unlinked NS2B-NS3 protease assay (AID 1347151); further: potency means the concentration at half of the fitted maximal effect; nearly all actives have a fitted effect of over 80% in size
Method in brief: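 Noncovalent complex of NS2B hydrophilic domain and NS3 protease domain, 25 nM final, in 10 mM Tris-HCl pH 8.0, 0.01% Tween 20. AMC fluorescence change over 15 min at room temperature was fitted to a 4-parameter Hill equation.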

[8] = test system: Zika virus NS2B-NS3 protease; experiment: Primary screen GU AMC qHTS for Zika virus inhibitors (AID 1347154); further: nearly all actives have a fitted effect of over 70% in size; further: potency means the concentration at half of the fitted maximal effect;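 on activity change, negative = inhibition: 0% = no-inhibitor control and -100% = no-enzyme control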
Method in brief: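 Fluorogenic AMC-substrate cleavage by noncovalent NS2B-NS3 protease complex (25 nM, pH 8.0 Tris buffer with Tween 20) followed for 15 minutes at room temperature (~20% conversion). Percent inhibition from ex340/em450 signal change, fitted by 4-parameter Hill equation.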

[9] = Vero cells viability qHTS for Zika virus inhibitors (AID 1347167); further: on the % scale 0 is the no-effect control and ±100 the full control effect
Method in brief: (§1)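 Compounds were tested in concentration series on cells grown in DMEM containing 4% FBS. After 24 to 48 hours, cellular ATP was measured by luminescence with CellTiter Glo.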

[10] = HepG2 cells viability qHTS for Zika virus inhibitors (AID 1347168); further: on the % scale 0 is the no-effect control and ±100 the full control effect
Method in brief: as §1

[11] = Primary qHTS for small molecule stabilizers of the endoplasmic reticulum resident proteome: Secreted ER Calcium Modulated Protein (SERCaMP) assay (AID 1508630); further: on the % scale 0 is the no-effect control and ±100 the full control effect
Method in brief: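 GLuc-SERCaMP-expressing SH-SY5Y cells, pretreated 16 h with compound, are challenged with thapsigargin to empty ER calcium stores; after 4 h, coelenterazine is added directly to the medium and luminescence is imaged.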

[12] = molecular target: Cytochrome P450 2D6 (Homo sapiens) (UniProt P10635); experiment: Cytochrome P450 family 2 subfamily D member 6 (CYP2D6) small molecule antagonists: luciferase biochemical (cell-free) qHTS assay (AID 1645840; active means well fitted curve in the direction sought with a large enough effect in the repeat runs; an effect the other way counts as inactive or inconclusive; further: on the % scale 0 is the no-effect control and ±100 the full control effect; nearly all actives have a fitted effect of over 55% in size)
Sequence of Cytochrome P450 2D6 (Homo sapiens) (P10635 whole entry, looked up): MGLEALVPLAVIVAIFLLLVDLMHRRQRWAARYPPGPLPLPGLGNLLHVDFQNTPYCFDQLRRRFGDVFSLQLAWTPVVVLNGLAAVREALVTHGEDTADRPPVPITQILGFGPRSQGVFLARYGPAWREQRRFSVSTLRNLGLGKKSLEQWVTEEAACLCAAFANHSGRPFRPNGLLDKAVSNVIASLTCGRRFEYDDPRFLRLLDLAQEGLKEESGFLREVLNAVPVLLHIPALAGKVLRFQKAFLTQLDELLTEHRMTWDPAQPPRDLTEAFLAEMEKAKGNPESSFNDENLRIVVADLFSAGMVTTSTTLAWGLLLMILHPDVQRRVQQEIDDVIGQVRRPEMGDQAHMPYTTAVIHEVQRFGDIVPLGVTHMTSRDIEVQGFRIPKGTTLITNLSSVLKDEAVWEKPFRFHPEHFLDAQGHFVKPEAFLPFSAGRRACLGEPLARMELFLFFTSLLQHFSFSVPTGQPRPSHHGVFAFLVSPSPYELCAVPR
Method in brief: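 P450-Glo luminescent screen: recombinant CYP2D6 enzyme–proluciferin substrate mix preincubated with compound 10 min at room temperature, then NADPH regeneration added for 1 h at room temperature. Detection reagent added for 20 min; luciferin light read as relative luminescence units.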

[13] = test system: Zika virus NS2B-NS3 protease (linked construct); experiment: Confirmatory screen NINDS AMC qHTS for Zika virus inhibitors (AID 1347152);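 further: AMC fluorescence gain from cleaved Bz-Nle-KRR-AMC substrate over 15 min; top concentration of the series differs between compounds; 0% = no-inhibitor control and -100% = no-enzyme control; nearly all actives have a fitted effect of over 70% in size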
Method in brief: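 Purified NS2B-NS3 protease with NS2B hydrophilic domain linked to NS3 protease domain by flexible linker, 1 nM final in 10 mM Tris-HCl pH 8.0, 0.01% Tween 20. Compounds preincubated 15 min, room temperature; Bz-Nle-KRR-AMC 10 microM (Km 18.3 µM); 15-min fluorescence change, 4-parameter Hill fit.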

[14] = test system: Zika virus NS2B-NS3 protease (unlinked complex); experiment: Confirmatory screen GU AMC qHTS for Zika virus inhibitors (AID 1347153);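 further: percent inhibition with 0% = no inhibitor control and 100% = no enzyme control; nearly all actives have a fitted effect of over 70% in size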
Method in brief: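 Compounds were preincubated 15 min at room temperature with 25 nM noncovalent NS2B-NS3 protease at pH 8.0; AMC substrate added at 10 microM and 15-min fluorescence gain (340/450 nm) converted to percent inhibition, fitted 4-parameter.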

[15] = Confirmatory screen NINDS Rhodamine qHTS for Zika virus inhibitors (AID 1347161); further: nearly all actives have a fitted effect of over 60% in size; further: potency means the concentration at half of the fitted maximal effect;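 on activity change, negative = inhibition: purified Zika NS2B-NS3 protease with linked NS2B cofactor domain and Rhodamine110 peptide substrate; plate controls were no-inhibitor control for no effect and no-enzyme control for full effect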
Method in brief: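 Purified linked NS2B-NS3 protease (NS2B hydrophilic domain joined to NS3 protease by flexible linker), 25 nM in 10 mM Tris-HCl pH 8.0, 0.01% Tween 20. Compounds titrated, 15 min preincubation at room temperature; 1.5 microM Rhodamine110 substrate, FITC fluorescence change over 15 min.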

[16] = molecular target: Cytochrome P450 3A4 (Homo sapiens) (UniProt P08684); experiment: qHTS Assay for Inhibitors and Substrates of Cytochrome P450 3A4 (AID 884); further: on the % scale 0 is the no-effect control and ±100 the full control effect; nearly all actives have a fitted effect of over 50% in size
Method in brief: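 20 nM human CYP3A4 with 25 uM Luciferin-PPXE (at KM) in 200 mM KPO4, preincubated 10 min with compound; NADPH regeneration started a 60 min RT reaction. Luciferin detected by luminescence, normalized to 57 uM ketoconazole as full inhibition.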

[17] = Confirmation and Secondary Assay for Modulators of Hemoglobin Beta Chain Splicing at IVS2 654 locus (AID 910);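 further: HeLa cells stably carrying EGFP split by mutant beta-globin IVS2-654 intron; per-well total GFP intensity by laser scanning cytometry after 2-day treatment; % of control where 0% means no effect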
Method in brief: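 Readout: per-well total peak green fluorescence (488 nm ex, 500–520 nm em) from objects 5–250 µm, reflecting correct splicing of an EGFP-654 reporter. Compounds were applied for 2 days at 37 °C to overnight-plated HeLa EGFP-654 cells; controls were DMSO and 500 nM IVS2-654 PNA.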

[18] = Confirmation and Secondary Assay for Modulators of Hemoglobin Beta Chain Splicing at IVS2 705 locus (AID 930);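 further: HeLa cells stably expressing the EGFP-705 splicing reporter; GFP fluorescence per well restored by corrected splicing of the IVS2-705 intron in EGFP; % of control where 0% means no effect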
Method in brief: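 Splice-correction reporter: EGFP cDNA split by beta-globin intron 2 bearing the 705 mutation, stably in HeLa. Compound incubation 2 days, 37C; fluorescent objects 5-250 µm summed per well.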

[19] = qHTS Assay for Lipid Storage Modulators (AID 1519; calls by dose curve); conditions: Drosophila S3 cells, BODIPY lipid droplet/cell ratio, laser cytometry, cells loaded with oleic acid; for activity change, negative = inhibition: at 57.5 µM (top of the series)
Method in brief: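 Cells seeded at 5,000 per well were treated with compounds over a concentration series and loaded with oleic acid (400 uM, as added). Lipid droplet fluorescence (488 nm excitation, 500-530 nm channel) was read by laser-scanning cytometry and normalized to 20 uM Triacsin C.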

[20] = Tertiary RLuc qRT-PCR qHTS assay for Zika virus inhibitors (AID 1347169); further: top concentration of the series differs between compounds; on the % scale 0 is the no-effect control and ±100 the full control effect; nearly all actives have a fitted effect of over 55% in size
Method in brief: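 Vero cells (1,000 per well) plated overnight at 37 degrees C, treated with compound in DMSO, then infected with recombinant ZIKV-RLuc (Cambodian) at MOI 1-2 for 48-72 hrs. Live-cell Renilla luciferase substrate added; luminescence read after 1-1.5 hrs.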

[21] = molecular target: Tyrosyl-DNA phosphodiesterase 1 (Homo sapiens) (UniProt Q9NUW8); experiment: Confirmation Assay for Inhibitors of Tyrosyl-DNA Phosphodiesterase (TDP1) (AID 489007); conditions: recombinant human TDP1 enzymatic activity, dose-response; further: potency means the concentration at half of the fitted maximal effect; nearly all actives have a fitted effect of over 40% in size
Sequence of Tyrosyl-DNA phosphodiesterase 1 (Homo sapiens) (Q9NUW8 whole entry, looked up): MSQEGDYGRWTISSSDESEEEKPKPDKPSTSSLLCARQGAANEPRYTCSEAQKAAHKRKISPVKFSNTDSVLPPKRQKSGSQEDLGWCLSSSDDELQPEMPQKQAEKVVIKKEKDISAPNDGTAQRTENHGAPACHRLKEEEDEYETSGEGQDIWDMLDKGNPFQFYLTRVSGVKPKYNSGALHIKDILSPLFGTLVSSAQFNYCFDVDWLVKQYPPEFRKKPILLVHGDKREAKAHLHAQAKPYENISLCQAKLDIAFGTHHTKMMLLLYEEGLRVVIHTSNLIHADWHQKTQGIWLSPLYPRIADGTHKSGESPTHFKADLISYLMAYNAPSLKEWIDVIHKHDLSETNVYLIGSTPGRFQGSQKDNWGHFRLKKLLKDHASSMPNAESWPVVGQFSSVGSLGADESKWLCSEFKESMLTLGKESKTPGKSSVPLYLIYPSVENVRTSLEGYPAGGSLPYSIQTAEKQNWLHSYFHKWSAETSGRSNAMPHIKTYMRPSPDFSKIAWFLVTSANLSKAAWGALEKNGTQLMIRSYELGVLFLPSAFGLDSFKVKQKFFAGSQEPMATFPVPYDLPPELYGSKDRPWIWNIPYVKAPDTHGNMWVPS
Method in brief: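 Tdp1 1 nM + cpd, 15 min RT; add biotin/phosphotyrosine-FITC oligo 15 nM, 5 min RT; add AS donor/acceptor beads 10 ug/ml, 10 min RT; read AlphaScreen. No-enzyme wells = max signal.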

[22] = Confirmatory screen GU Rhodamine qHTS for Zika virus inhibitors qHTS (AID 1347157)
Method in brief: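 A qHTS format was used, with compound concentrations ranging up to 114 microM. Each compound was preincubated with 25 nM NS2B-NS3 protease, and the substrate was then added at 1.5 microM. Curves were fitted with a 4-parameter Hill model.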

[23] = ZIKV-mCherry secondary qHTS for Zika virus inhibitors (AID 1347158); further: top concentration of the series differs between compounds
Method in brief: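 Vero, 5,000 cells/well, o/n 37 °C; cpd pin-transferred in DMSO; ZIKV-mCherry MOI 1, 48-72 h 37 °C; 32% PFA stock fix, Hoechst; imaged 10x DAPI/mCherry; mCherry+ threshold 450 RFU; % infection.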

[24] = test system: Zika virus NS2B-NS3 protease (linked); experiment: 384 well plate NINDS AMC confirmatory qHTS for Zika virus inhibitors (AID 1347163); further: potency means the concentration at half of the fitted maximal effect; nearly all actives have a fitted effect of over 50% in size
Method in brief: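 Linked NS2B-NS3 protease (final 5 nM, 30 nM or 60 nM) was preincubated with compounds (final up to 1 mM) for ~15 minutes. Ac-VKTGKR-AMC substrate (final 30 microM) then reacted for 25 minutes at room temperature in the dark. Fluorescence (ex 355/em 460 nm) was normalized to no-enzyme and no-inhibitor controls.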

[25] = test system: Zika virus NS2B-NS3 protease (linked construct); experiment: 384 well plate NINDS Rhodamine confirmatory qHTS for Zika virus inhibitors (AID 1347164);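 further: fluorescence from protease cleavage of Ac-LKRR-rhodamine 110 substrate; potency means the concentration at half of the fitted maximal effect; nearly all actives have a fitted effect of over 65% in size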
Method in brief: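 Linked protease at a final 5 nM, 30 nM or 60 nM was preincubated ~15 min with compounds, then given 10 microM Ac-LKRR-Rhodamine 110. Fluorescence (ex 485/em 538 nm) after 25 min in the dark at room temperature.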

[26] = measured here: cell count channel max response
[27] = measured here: lipid channel max response

Cc1c2oc3c(C)ccc(C(=O)N[C@@H]4C(=O)N[C@@H](C(C)C)C(=O)N5CCC[C@@H]5C(=O)N(C)CC(=O)N(C)[C@@H](C(C)C)C(=O)O[C@H]4C)c3nc-2c(C(=O)N[C@@H]2C(=O)N[C@@H](C(C)C)C(=O)N3CCC[C@@H]3C(=O)N(C)CC(=O)N(C)[C@@H](C(C)C)C(=O)O[C@H]2C)c(N)c1=O (I: [aThr]V[dP][Sar][NMeV] / II: [aThr]V[dP][Sar][NMeV]; ester I:1-I:C, II:1-II:C; linker I:N-II:N via Actinocin(9to1))
active: Potency [7] 27.1 µM
inactive: Potency [1] > 46 µM | Potency [2] > 46 µM | Potency [3] | Potency [4] | Potency [5] | Potency [6] | Potency [8] | Potency [9] | Potency [10] | Potency [11] | Potency [12]

CCOC(=O)O[C@H](C)OC(=O)C1N2C(=O)[C@H](NC(=O)[C@H](N)c3ccccc3)C2SC1(C)C (some centres undefined)
inactive: Potency [6] | Potency [13] | Potency [14] | Potency [15] | Potency [9] | Potency [10]
active: Potency [8] 26.7 µM

COc1ccc(-c2ccnc(N[C@H]3CO[C@H]4[C@@H]3OC[C@@H]4NS(=O)(=O)c3ccc4ccccc4c3)n2)cc1
inactive: Potency [6] | Potency [13] | Potency [14]

CN(Cc1cnc2nc(N)nc(N)c2n1)c1ccc(C(=O)NC(CCC(=O)O)C(=O)O)cc1 (centres undefined)
16%: max response [19, 27]
active: Potency [6] 21.5 µM
7.14%: max response [19, 26]
inactive: Potency [16] | outcome [17] | outcome [18] | activity change, negative = inhibition [19] 6.64% | Potency [13] | Potency [14] | Potency [9] | Potency [10] | Potency [20] | Potency [11]

O=C(O)COc1ccc(-c2nccc3c2C(=O)N(Cc2cccc(C(F)(F)F)c2)CC(COc2cccnc2)O3)cc1 (centres undefined)
inactive: Potency [6] | Potency [13] | Potency [14]

O=C(O)CSc1nc2ccc(NC(=O)COc3ccc(Cl)cc3)cc2s1
active: Potency [21] 11.2 µM | Potency [22] 31.6 µM | Potency [15] 20 µM | Potency [24] 25.1 µM | Potency [25] 28.2 µM
inactive: Potency [6] | Potency [23] | Potency [20]

O=c1c(-c2cc(O)c(O)c(O)c2)coc2cc(O)c(O)c(O)c12
active: Potency [21] 0.282 µM | Potency [22] 22.4 µM | Potency [15] 12.6 µM | Potency [24] 316 µM | Potency [25] 126 µM
21.8%: max response [19, 27]
inactive: Potency [4] | outcome [17] | outcome [18] | activity change, negative = inhibition [19] 15.6% | Potency [6] | Potency [23]
7.38%: max response [19, 26]
